Records with an inconclusive call do not appear. Entries that show only a call come without a potency. Activity calls are given as the source filed them. Calls follow the shape of the dose curve; as a rule, active = well fitted curve in the direction sought with a large enough effect; inconclusive = small, poorly fitted or top-dose-only effect, or another doubt; inactive = no such curve, though single readings can be large; an effect the other way counts as inactive or inconclusive.
Experiments:
[1] = target: N-terminal Xaa-Pro-Lys N-methyltransferase 1 (Homo sapiens) (UniProt Q9BV86); assay: qHTS Assay for Inhibitors of N-terminal methyltransferase 1 (NTMT1): LOPAC validation of the NTMT1 SAHH-coupled ThioGlo3 Assay (AID 1347143);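 also: SAH from peptide methylation measured as thiol fluorescence via SAHH coupling and ThioGlo3; nearly all actives have a fitted effect of over 70% in size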; also: potency is read from the fitted curve at half-maximal effect
Method in brief: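 NTMT1 125nM + cpds (various conc.), 1 min RT; add SAM 100uM/SAHH 10uM/ThioGlo3 15uM (addition mix). SAHH-coupled thiol detection, Ex340/Em450, t0 and 30 min RT; signal normalized to background. LOPAC 1280-cpd pilot.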

[2] = tested on: Zika virus NS2B-NS3 protease (unlinked); assay: Optimization of GU AMC qHTS for Zika virus inhibitors: Unlinked NS2B-NS3 protease assay (AID 1347151); also: nearly all actives have a fitted effect of over 80% in size; also: potency is read from the fitted curve at half-maximal effect
Method in brief: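 Noncovalent NS2B hydrophilic domain–NS3 protease complex (25 nM final) in 10 mM Tris-HCl pH 8.0, 0.01% Tween 20; AMC substrate, room temperature 15 min (~20% conversion); fluorescence change normalized, 4-parameter Hill fit.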

[3] = tested on: Zika virus NS2B-NS3 protease; assay: Primary screen GU AMC qHTS for Zika virus inhibitors (AID 1347154); also: nearly all actives have a fitted effect of over 70% in size
Method in brief: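 Fluorogenic AMC-substrate cleavage by noncovalent NS2B-NS3 protease complex (25 nM, pH 8.0 Tris buffer with Tween 20) followed for 15 minutes at room temperature (~20% conversion). Percent inhibition from ex340/em450 signal change, fitted by 4-parameter Hill equation.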

Chain of N-terminal Xaa-Pro-Lys N-methyltransferase 1 (Homo sapiens) (Q9BV86 whole entry, looked up): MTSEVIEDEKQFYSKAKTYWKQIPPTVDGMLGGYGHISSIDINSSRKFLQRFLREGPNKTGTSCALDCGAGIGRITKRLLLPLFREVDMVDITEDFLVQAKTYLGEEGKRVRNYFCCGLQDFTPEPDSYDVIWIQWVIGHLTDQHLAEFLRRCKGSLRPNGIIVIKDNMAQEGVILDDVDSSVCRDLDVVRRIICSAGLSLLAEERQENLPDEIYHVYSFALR

SMILES	Potency [1]	Potency [2]	Potency [3]
CC[C@H]1OC(=O)[C@H](C)C(O[C@H]2C[C@@](C)(OC)[C@@H](O)[C@H](C)O2)[C@H](C)[C@@H](OC2O[C@H](C)C[C@H](N(C)C)[C@H]2O)[C@](C)(O)C[C@@H](C)CN(C)[C@H](C)[C@@H](O)[C@]1(C)O (stereo partly drawn)	inactive	inactive	
CC(=O)/C=C1\C(=O)N(C)c2ccccc21	28.2 µM (active)	inactive	
O=C1NCc2c1c1c3ccccc3[nH]c1c1[nH]c3ccccc3c21	79.4 µM (active)	23.8 µM (active)	
CCOC(=O)C1=C(C)NC(C)=C(C(=O)OCC)C1c1c(F)c(F)c(F)c(F)c1F	79.4 µM (active)	23.8 µM (active)	
Oc1ccccc1O	44.7 µM (active)	inactive	
CCN(CC)CCCCNc1ncc2cc(-c3c(Cl)cccc3Cl)c(NC(=O)NC(C)(C)C)nc2n1	44.7 µM (active)	2.99 µM (active)	
NCCCS(=O)(=O)O	inactive	inactive	
NO	inactive	inactive	
NC[C@H]1O[C@@H](n2cnc3c(N)ncnc32)[C@H](O)[C@@H]1O	inactive	inactive	
CN1C2CC(OC(=O)[C@H](CO)c3ccccc3)CC1C1OC12 (stereo partly drawn)	inactive	inactive	
c1ccc(-c2ccccn2)nc1	inactive	inactive	
NS(=O)(=O)c1ccc(-n2nc(C(F)(F)F)cc2-c2ccc(Cl)cc2)cc1	inactive	inactive	
Oc1cc(O)cc(/C=C/c2ccc(O)c(O)c2)c1	35.5 µM (active)	23.8 µM (active)	
O=C(O)CC1CCCc2ccccc2C1O (stereo not drawn)	inactive	inactive	
C=CC(N)CCC(=O)O (stereo not drawn)	inactive	inactive	
Cn1c(=O)c(-c2c(Cl)cccc2Cl)cc2cnc(Nc3ccc(N4CCOCC4)cc3)nc21	56.2 µM (active)	inactive	
COc1cc(C(O)CO)ccc1OS(=O)(=O)O (stereo not drawn)	inactive	inactive	
CC(=O)N[C@H](C(=O)O)C(C)(C)SN=O	inactive	inactive	
O=C1NC(O)=NC1(c1ccccc1)c1ccccc1	inactive	inactive	
N#C/C(=C\c1ccc(O)c(O)c1)C(=O)c1ccc(O)c(O)c1	31.6 µM (active)	1.19 µM (active)	
CCCCCCCCCCCCCCCCCCN(CCCCCCCCCCCCCCCCCC)CCCN(CCO)CCO	inactive	inactive	

SMILES	Potency [1]	Potency [2]	Potency [3]
O=Nc1ccc2oc(=O)ccc2c1	4.47 µM (active)	inactive	
Cc1cn([C@H]2CC(N=[N+]=[N-])[C@@H](CO)O2)c(=O)[nH]c1=O (stereo partly drawn)	inactive	inactive	
CN[C@H](CC(C)C)C(=O)N[C@H]1C(=O)N[C@@H](CC(N)=O)C(=O)N[C@H]2C(=O)N[C@H]3C(=O)N[C@H](C(=O)N[C@H](C(=O)O)c4cc(O)cc(O)c4-c4cc3ccc4O)[C@H](O)c3ccc(c(Cl)c3)Oc3cc2cc(c3O[C@@H]2O[C@H](CO)[C@@H](O)[C@H](O)[C@H]2O[C@H]2C[C@](C)(N)[C@H](O)[C@H](C)O2)Oc2ccc(cc2Cl)[C@H]1O	inactive	inactive	
CCC(CO)Nc1nc(NCc2ccccc2)c2ncn(C(C)C)c2n1 (stereo not drawn)	inactive	inactive	
COCCOc1cc2ncnc(Cl)c2cc1OCCOC	inactive	inactive	
CC[C@H]1OC(=O)[C@H](C)[C@@H](O[C@H]2C[C@@](C)(OC)[C@@H](O)[C@H](C)O2)[C@H](C)[C@@H](O[C@@H]2O[C@H](C)C[C@H](NC)[C@H]2O)[C@](C)(O)C[C@@H](C)CN(C)[C@H](C)[C@@H](O)[C@]1(C)O	inactive	inactive	
COc1ccc2c(c1)CCC1C2CC[C@@]2(C)C1CC[C@@H]2NCCCCCCN1C(=O)CCC1=O (stereo partly drawn)	inactive	inactive	
COC1=C(OC)C(=O)c2ccccc2C1=O	inactive	inactive	
CC(C)(C)c1ccc(S(=O)(=O)/C=C/C#N)cc1	4.47 µM (active)	inactive	
CN(C)CCC(c1ccc(Cl)cc1)c1ccccn1 (stereo not drawn)	inactive	inactive	
CN=c1nc(-c2ccccc2)n(-c2ccccc2)s1	0.316 µM (active)	inactive	
C[C@@H](CN1CCC(Cc2ccccc2)CC1)[C@@H](O)c1ccc(O)cc1	inactive	inactive	inactive
OC[C@H]1O[C@@H](n2cnc3c(NC4CCCCC4)ncnc32)[C@H](O)[C@@H]1O	inactive	inactive	inactive
Cn1ncc(S(=O)(=O)Cc2ccccc2)c(Br)c1=O	44.7 µM (active)	inactive	
CNCC[C@H](Oc1ccc(C(F)(F)F)cc1)c1ccccc1	inactive	inactive	inactive
COc1ccccc1CNCCCCCCNCCCCCCCCNCCCCCCNCc1ccccc1OC	35.5 µM (active)	inactive	inactive
Cc1ccc(O)c(N=Nc2ccccc2)n1	50.1 µM (active)	inactive	inactive
COC(=O)c1c(C)[nH]c(C)c1C(=O)c1ccccc1Cc1ccccc1	inactive	inactive	inactive
COc1cc2c(CCNC(C)=O)c[nH]c2cc1Cl	inactive	inactive	inactive
CCCCCCCCc1ccc(-c2ccc(C(=O)O)cc2)cc1	50.1 µM (active)	11.9 µM (active)	inactive
NC[C@@H]1O[C@H](C23CC4CC(CC(C4)C2)C3)Cc2c1ccc(O)c2O	50.1 µM (active)	inactive	inactive
